This note sets out measurements from the supplement of paper PMC12494721.

Structures can show the parent of a compound that is named as a salt. A number with no mark means an inactive call.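 How the source made its calls: for the amine columns active = adjusted P below 0.05 in both replicates with a change the same way and a mean fold change under 0.8 or over 1.25; inactive = the rest.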

The assay has as its system Klebsiella aerogenes DSM 30053. The assay can be described thus: fold change of Putrescine concentration vs plate DMSO controls (fold change (ratio)); higher = more amine produced, active = hit call of the paper (significant change in both replicates, either direction). The settings on record: incubation time: 27 h, anaerobic, 37 °C. The method in brief:
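Using LC–triple-quadrupole MS with dynamic MRM, amines were quantified against external calibration curves and corrected for drift within each batch. Samples were whole anaerobic mGAM cultures of four gut strains, grown 27 h at 37 °C from OD 0.1 before 1:1 dilution, extracted with cold acetonitrile/methanol containing 0.1% formic acid and centrifuged. Compounds were present at 20 µM final (sweeteners at 50 µM final). The numbers are fold changes versus plate DMSO controls, each the mean of 2 biological replicates.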
For `CCCSS/C(CCO)=C(/C)N(C=O)Cc1cnc(C)nc1N` [Prosultiamine] (20 µM), the “fold change of Putrescine concentration” value is 0.98.
`CN(C)CCOC(c1ccccc1)c1ccccc1.Cn1c(=O)c2[nH]c(Cl)nc2n(C)c1=O` [Dimenhydrinate] (20 µM): the “fold change of Putrescine concentration” value is 1.01.
Consider `CCCCCCCN(CC)CCCC(O)c1ccc(NS(C)(=O)=O)cc1` (centres undefined) [Ibutilide fumarate] (20 µM), for which the “fold change of Putrescine concentration” value is 0.989.
Regarding `Cc1cccc(Nc2ccncc2S(=O)(=O)NC(=O)NC(C)C)c1` [Torsemide] (20 µM), the “fold change of Putrescine concentration” value is 0.998.
`C=C1c2cccc(O)c2C(O)=C2C(=O)[C@]3(O)C(O)=C(C(N)=O)C(=O)[C@@H](N(C)C)[C@@H]3[C@@H](O)[C@H]12` [Methacycline hydrochloride] (20 µM): the “fold change of Putrescine concentration” value is 0.486 (active).
Regarding `O=C(O)CNC(=O)C(CS)Cc1ccccc1` (centres undefined) [Thiorphan] (20 µM), the “fold change of Putrescine concentration” value is 0.983.
Take `CCn1cc(C(=O)O)c(=O)c2cc(F)c(N3CCNCC3)nc21` [Enoxacin] (20 µM): the “fold change of Putrescine concentration” value is 1.19.
For `Cc1ccc(-c2ncc(Cl)cc2-c2ccc(S(C)(=O)=O)cc2)cn1` [Etoricoxib] (20 µM), the “fold change of Putrescine concentration” value is 0.959.
Consider `CNC(=O)OCc1cccc(COC(=O)NC)n1` [Pyricarbate] (20 µM), for which the “fold change of Putrescine concentration” value is 0.995.
Under `N#Cc1cc(NC(=O)C(=O)O)c(Cl)c(NC(=O)C(=O)O)c1` [Lodoxamide] (20 µM) stands 1.01; under `CNC1(C)C2CCC(C2)C1(C)C` (centres undefined) [Mecamylamine hydrochloride] (20 µM), 0.994.
As to `CCOC(=O)[C@H](CCc1ccccc1)N[C@@H](C)C(=O)N(CC(=O)O)C1Cc2ccccc2C1` [Delapril Hydrochloride] (20 µM), the “fold change of Putrescine concentration” value is 1.02.
The value for `CN1[C@@H]2CC[C@H]1C[C@@H](OC(c1ccccc1)c1ccccc1)C2` [Benztropine mesylate] (20 µM) was 1.03; that for `C[N+]1(CCCCC[N+]2(C)CCCC2)CCCC1` [Pentolinium bitartrate] (20 µM) was 1.01.
The value for `CC(=O)Oc1cc(C(F)(F)F)ccc1C(=O)O` [Triflusal] (20 µM) was 0.97.
The value for `COc1ccc2cc(CCC(C)=O)ccc2c1` [Nabumetone] (20 µM) was 0.974; that for `CN1C(=O)CC(c2ccccc2)C1=O` (centres undefined) [Phensuximide] (20 µM) was 1.01.
As to `CC(N)CCCC(C)(C)O` (centres undefined) [Heptaminol hydrochloride] (20 µM), the “fold change of Putrescine concentration” value was 1.
For the compound `CN(C)CCOC(c1ccc(Cl)cc1)c1ccccn1` (centres undefined) [Carbinoxamine maleate salt] (20 µM), the “fold change of Putrescine concentration” value is 1.02.
As to `C=CCN1CCCC1CNC(=O)c1cc2nn[nH]c2cc1OC` (centres undefined) [Alizapride hydrochloride] (20 µM), the “fold change of Putrescine concentration” value is 0.988.
Under `CC1(C)O[C@@H]2C[C@H]3[C@@H]4C[C@H](F)C5=CC(=O)C=C[C@]5(C)[C@H]4[C@@H](O)C[C@]3(C)[C@]2(C(=O)CO)O1` [Flunisolide] (20 µM) stands 1.05; under `C=CC(N)CCC(=O)O` (centres undefined) [Vigabatrin hydrochloride] (20 µM), 1.01; under `CC(N)C12CC3CC(CC(C3)C1)C2` (centres undefined) [Rimantadine hydrochloride] (20 µM), 1.01.
For the compound `O=C(O)c1cc(-c2ccc(F)cc2F)ccc1O` [Diflunisal] (20 µM), the “fold change of Putrescine concentration” value is 0.988.
As to `OC[C@H]1O[C@@H](O[C@@H]2[C@@H](CO)OC(O)(CO)[C@H]2O)[C@H](O)[C@@H](O)[C@H]1O` (mixture of isomers) [Lactulose] (50 µM), the “fold change of Putrescine concentration” value was 1.02.
In the case of `COc1ccc2c3c1O[C@H]1C[C@@H](O)C=C[C@@]31CCN(C)C2` [Galanthamine hydrobromide] (20 µM), the “fold change of Putrescine concentration” value is 1.
`O=C(CCNNC(=O)c1ccncc1)NCc1ccccc1` [Nialamide] (20 µM): the “fold change of Putrescine concentration” value was 1.
Consider `CC(C)OC(=O)C(C)(C)Oc1ccc(C(=O)c2ccc(Cl)cc2)cc1` [Fenofibrate] (20 µM), for which the “fold change of Putrescine concentration” value was 0.984.
As for `Cc1ccc2c(c1)c1c3n2CCNC3CCC1` (centres undefined) [Pirlindole mesylate] (20 µM), the “fold change of Putrescine concentration” value is 1.
Take `CC[N+](C)(C)Cc1ccccc1Br` [Bretylium tosylate] (20 µM): the “fold change of Putrescine concentration” value is 0.998.
Turning to `COC(=O)[C@H](Cc1ccccc1)NC(=O)[C@H](CC(=O)O)NCCCc1ccc(OC)c(O)c1` [Advantame] (50 µM), the “fold change of Putrescine concentration” value is 1.02.
With `O=C(c1cc(O)c(O)c(O)c1)c1ccc(O)c(O)c1O` [Exifone] (20 µM), the “fold change of Putrescine concentration” value is 0.998.
`COc1cc(N)cn[n+]1-c1ccccc1` [Amezinium metilsulfate] (20 µM): the “fold change of Putrescine concentration” value was 0.98.
Take `CN[C@@H]1[C@@H](O[C@H]2O[C@H](CO)[C@@H](N)[C@H](O)[C@H]2O)OC2C[C@@H](N)[C@@H](O[C@H]3[C@H](O)[C@@H](O)[C@H](N)C[C@@H]3N)OC2[C@@H]1O` (some centres undefined) [Apramycin] (20 µM): the “fold change of Putrescine concentration” value was 1.05.
Under `COc1ccc2[nH]c([S+]([O-])Cc3ncc(C)c(OC)c3C)nc2n1` (centres undefined) [Tenatoprazole] (20 µM) stands 0.996; under `CCCCC(=O)O[C@H]1CC[C@H]2[C@@H]3CCc4cc(O)ccc4[C@H]3CC[C@]12C` [Estradiol Valerate] (20 µM), 0.925; under `O=C(O)CCc1nc(-c2ccccc2)c(-c2ccccc2)o1` [Oxaprozin] (20 µM), 1.
Under `CC(C)(C)NC[C@H](O)c1ccc(O)c(CO)c1` [Levalbuterol hydrochloride] (20 µM) stands 0.996; under `COc1ccc(C(=O)c2ccc(C)cc2)c(O)c1` [Mexenone] (20 µM), 1.01.
